Source: PubChem (National Center for Advancing Translational Sciences (NCATS))
An excerpt weighted towards active compounds, which were near 14% of everything screened.
Pf growth 96h: inhibits malaria parasite growth, 96 h. 320,000 tested, 6.9% active. AID 504834. P. falciparum luciferase reporter growth, 96 h. Potency, µM (top dose mostly 28.7 µM), for inactives: at the highest dose activity change, negative = inhibition, most hits filed as inhibitors; further: potency means the concentration at half of the fitted maximal effect
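Infected RBCs, 2% Hct / 0.05% parasitemia final; luciferase-reporter P. falciparum; cpd 96 h, 37 C, 5% CO2; luciferase detection reagent; luminescence.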
HCV inhibitor: blocks hepatitis C virus; Huh7.5.1 HCVcc-Cre infection, luciferase reporter, 44 h; Potency, µM (doses to about 41.8 µM), inactives show at the highest dose activity change, negative = inhibition, usual class: inhibitors; 340,000 tested, 3.4% active; AID 651820; further: potency means the concentration at half of the fitted maximal effect
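Reporter virus HCVcc-Cre (~0.5 moi) infects cells exposed to compound; seeding density 1,000 cells/well with 4 h settling beforehand. Luminescence, 15 sec read, taken 44 h post-infection following a 15 min RT substrate incubation.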
Marburg entry inh: inhibitors of Marburg virus binding or cell entry; Marburg virus pseudotyped entry inhibition, cell reporter; Potency, µM (highest dose often 37.8 µM), for inactives: top-dose activity change, negative = inhibition, usual class: inhibitors; 300,000 tested, 1.8% active; calls by dose curve; tested in HEK293 cells; further: potency means the concentration at half of the fitted maximal effect
HCMV antiviral: blocks human cytomegalovirus replication. HFF cells, HCMV-luciferase reporter, 72 h; hits give low values. activity change, negative = inhibition, % at 57.5 µM. 410,000 tested, 4.5% active; in the data active means activity change below about -60%; inconclusive means no clear call, values can overlap the other calls; inactive means above about -39%
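Luciferase read-out from HCMV-luciferase-infected HFFs (MOI 1 PFU/cell) 72 h post infection at 37C; compounds added after 16 h cell attachment; activity normalized between buffer-only basal and Salinomycin (10uM) inhibitor controls.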
Pf growth 48h: inhibits P. falciparum growth in the first generation, 48 h; P. falciparum luciferase growth in erythrocytes, 48 h; Potency, µM (top dose mostly 28.7 µM), inactives show at the highest dose activity change, negative = inhibition, actives largely listed as inhibitors; 310,000 tested, 5.9% active; further: potency means the concentration at half of the fitted maximal effect
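Luminescence readout; reporter = integrated firefly luciferase in P. falciparum. RBC culture at 2% hematocrit, 0.1% parasitemia final, 37 C/5% CO2; decreased signal taken as growth inhibition.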
Lassa entry inh: blocks Lassa virus binding to or entry into cells; Lassa virus pseudotype entry inhibition, cell reporter; Potency, µM (series often up to 37.9 µM), for the others: at the top dose activity change, negative = inhibition, usual class: inhibitors; 300,000 tested, 1.2% active; calls by dose curve; tested in HEK293 cells; further: potency means the concentration at half of the fitted maximal effect; nearly all actives have a fitted effect of over 50% in size
* = called active by the depositor; ? = inconclusive; . = no result shown; [ ] = another dose, or the depositor's remark. Unless noted, the call rests on the fitted dose curve; in most records, active means well fitted inhibition curve with a large enough effect; inconclusive means small, poorly fitted or top-dose-only effect, or another doubt; inactive means no such curve, though single readings can be large or run the other way. On the % scale 0 is the no-effect control and ±100 the full control effect.

SMILES	Pf growth 96h	HCV inhibitor	Marburg entry inh	HCMV antiviral	Pf growth 48h	Lassa entry inh
Cc1ccc(S(=O)(=O)N2C[C@H]3[C@H]4C(=O)N(c5ccccc5)C(=O)[C@H]4C[C@H](OC(=O)NCc4ccccc4)[C@@]3(O)C2)cc1	.	.	.	19	.	.
Cc1ccc(C)c(C(=O)CSc2nnnn2C(C)C)c1	?	?	-1%	86	57%	3%
CCc1ccc([C@@H]2C[C@H]3CN(Cc4ccccc4OC)C(=O)[C@]34CCCN24)cc1	?	?	?	2	5.9µM*	-20%[46.1 µM]
CCCCc1c(C)nc(N2CCCC2)[nH]c1=O	4.7µM*	10%	.	22	6.6µM*	.
C/C(=N\NC(=O)c1cc2ccccc2cc1O)c1ccccn1	10%	3.2µM*	?	-99*	3.7µM*	?
COC(=O)c1c(C)oc2ccc(N(C(=O)c3ccncc3)S(=O)(=O)c3cc(C)ccc3C)cc12	.	.	-29%[46.1 µM]	-65*	.	?
O=C(c1cc(C2CC2)nc2ccc(Br)cc12)N1N=C(C(F)F)CC1(O)C(F)F (stereo not drawn)	9.3µM*	?	?	-73*	?	?
Cn1c(C(=O)NCc2ccccc2)cc2oc3ccccc3c21	.	?	2.6µM*	-89*	72%	?
Cc1ccc(C#C[C@@H]2C=C[C@H](Oc3ccc4c(c3)OCO4)[C@@H](CO)O2)c(C)c1	.	.	11%[14.2 µM]	.	.	.
COc1ccc([C@]23Cc4ccccc4[C@H](O2)C2=C(CC(C)(C)CC2=O)O3)cc1	.	.	6%[14.2 µM]	.	.	.
COc1cccc(/C=C(/C(=O)OCC(=O)NC2CCCC(C)C2C)c2ccccc2)c1 (stereo not drawn)	?	?	?	?	13µM*	?
CCc1ccc(NC(=O)C2CCN(c3nn4c(=O)cc(C)nc4s3)CC2)cc1	.	.	11%[46.1 µM]	-21	.	?
CCOC(=O)C1(Cc2ccccc2C)CCCN(C(=O)c2ccc(C(C)=O)s2)C1 (stereo not drawn)	.	.	.	-16	.	.
Cc1ccc(NC(=O)CN(C)S(=O)(=O)c2cccc3nsnc23)c(C)c1	.	.	-1%[46.1 µM]	-15	.	-1%[46.1 µM]
COC(=O)c1ccc(NC(=O)CCN2C(=O)NC(C)(C)C2=O)cc1	49%	1%	.	34	57%	.
O=C(Nc1cccc(Cl)c1)N(Cc1nc2ccccc2c(=O)[nH]1)Cc1cccs1	?	1%	-13%	?	7.4µM*	-16%
COc1cc2ncnc(NCc3ccccc3C)c2cc1OC	13µM*	-14%	4%[46.1 µM]	15	15µM*	-7%
CCCCNC(=O)C(c1ccc(-c2ccccc2)cc1)N(CCN1CCOCC1)C(=O)CCCCCN1C(=O)NC(c2ccc([N+](=O)[O-])cc2)C(C(=O)OCc2ccccc2)=C1C (stereo not drawn)	3.3µM*	3%[8.37 µM]	?	23	1.3µM*	0%
COc1ccc(CNC(=O)C[C@@H]2C[C@H]3c4cc(NC(=O)C5CCC5)ccc4O[C@H]3[C@@H](CO)O2)cc1	.	.	.	25	.	.
O=C(CSc1ccc2nnc(CCNC(=O)c3ccccc3)n2n1)Nc1ccc(F)cc1F	?	8%	-9%	-16	1%	9%
CCOc1ccc(C2=NNC(c3cccs3)=Nc3ccc(OC)cc32)cc1OCC	-15%	?	-17%[46.1 µM]	-4	12µM*	-18%
CN(Cc1ccccc1)S(=O)(=O)c1ccc2[nH]c(=O)ccc2c1	15µM*	12%	.	-20	7%	.
O=C(NCc1cccc(CNC(=O)C(=O)NCc2ccco2)c1)C(=O)NCc1ccco1	?	11%	.	-1	24%	.
O=C(N[C@@H](Cc1ccccc1)C(O)c1nc2ccccc2[nH]1)c1ccccn1 (stereo partly drawn)	.	.	.	2	.	.
Cc1ccc(-c2nnn(CC(=O)N(CC(=O)NC3CCCC3)c3ccc(F)c(Cl)c3)n2)o1	13µM*	?	?	-16	9.3µM*	-14%
CC(=O)NC(NC(=S)Nc1ccc(N=Nc2ccccc2)cc1)C(Cl)(Cl)Cl (stereo not drawn)	183%	7.1µM*	?	-26	12µM*	?
COc1ccc(C(CCN2CCCC(C)C2)c2c(OC)cc(OC)c3c(C)cc(=O)oc23)cc1 (stereo not drawn)	2.6µM*	?	.	6	2.9µM*	.
CCCCCC(=O)OC(CN1CCCCC1)CN1CCCC1=O (stereo not drawn)	10µM*	0%	?	45	15%	6%
Nc1ncnc(Sc2ccccc2)c1[N+](=O)[O-]	9.3µM*	?	1%	-20	15µM*	5%
COc1c(F)c(F)cc2c(=O)c(C(=O)O)cn(C3CC3)c12	31%	16%	?	-61*	5%[0.00184 µM]	17%
